# Reference: PubChem BioAssay AID2013 (Sanford-Burnham Center for Chemical Genomics, 2009)
# About 370 (0.13%) of roughly 290,000 compounds were called active.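 Rule for the calls: active = spots per cell inhibited over 60%, with over 100 cells counted and total cytoplasm intensity under 500,000; inconclusive = wells with under 100 cells, flagged as likely toxic; inactive = the rest.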 Many of the other results were omitted from the sample, so actives are more common in it than they were. Entries with a potency or affinity are not part of this list.
# Target: G-protein coupled receptor 55 (Homo sapiens) (UniProt Q9Y2T6)
# Sequence (Q9Y2T6 whole entry, looked up): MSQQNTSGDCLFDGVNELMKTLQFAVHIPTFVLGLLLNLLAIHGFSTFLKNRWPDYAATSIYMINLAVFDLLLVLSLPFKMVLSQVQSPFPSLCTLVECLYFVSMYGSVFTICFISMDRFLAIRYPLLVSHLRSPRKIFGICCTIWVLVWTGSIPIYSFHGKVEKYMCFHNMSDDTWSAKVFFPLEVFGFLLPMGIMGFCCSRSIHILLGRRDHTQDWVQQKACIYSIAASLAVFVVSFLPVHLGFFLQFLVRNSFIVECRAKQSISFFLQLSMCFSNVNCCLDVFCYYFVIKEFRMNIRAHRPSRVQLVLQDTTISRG
# Assay: inhibition of LPI-stimulated GPR55 beta-arrestin translocation – imaging, U2OS, beta-arrestin-GFP, LPI agonist, primary screen (AID 2013);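 note: U2OS cells stably carrying GPR55 and arrestin-GFP stimulated by 5 µM LPI near EC80; imaged beta-arrestin-GFP aggregate spots per cell after agonist stimulation; plate controls were LPI-stimulated DMSO wells for no effect and DMSO wells without LPI for full effect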
# Settings: LPI antagonism, at 10 µM, active compounds read high
row,Structure (SMILES),inhibition
1,Cc1ccccc1NC(=O)CSc1nc2ccccc2o1,-27.6% (inactive)
2,COc1ccc(N2C(=O)CSC23C(=O)N2c4c(cccc43)C(C)=CC2(C)C)cc1 (stereo not drawn),-6.8% (inactive)
3,N#CCSc1ccsc1C(=O)Nc1ccc(F)cc1,2.6% (inactive)
4,CC(C)N=C(NS(=O)(=O)c1ccccc1)C(Cl)(Cl)Cl,52.5% (inactive)
5,CCCCC1(Cc2ccc([N+](=O)[O-])cc2)C(=O)N(c2ccccc2)N(c2ccccc2)C1=O,51.2% (inactive)
6,COc1cc(/C=C(\C#N)C(=O)NC2CCCCC2C)ccc1OS(=O)(=O)c1ccc(C)cc1 (stereo not drawn),28.8% (inactive)
7,CN(CC(=O)NCc1ccccc1F)S(=O)(=O)c1ccc(Cl)cc1,3.3% (inactive)
8,COc1ccc(-n2cc3c(-c4cccc(Br)c4)nnc(C)c3n2)cc1,45.1% (inactive)
9,Cc1ccc(C)c(NC(=O)c2ccccc2O)c1,10.8% (inactive)
10,O=C1CSC(c2cccc(Cl)c2Cl)N1c1ccccn1 (stereo not drawn),13% (inactive)
11,COc1ccc(S(=O)(=O)N2CCCOC2CNC(=O)C(=O)NCc2cccnc2)cc1 (stereo not drawn),13.9% (inactive)
12,O=C(COC(=O)CCC(=O)c1cccs1)NC(=O)c1ccc(OC(F)F)cc1,6.3% (inactive)
13,Cc1cnc(NC(=O)NCC2CCCC(CNC(=O)Nc3ncc(C)s3)C2)s1 (stereo not drawn),-6.9% (inactive)
14,COc1cc(S(=O)(=O)Nc2ccccc2)ccc1N=Cc1c(C)[nH]n(-c2ccc(C)cc2)c1=O,7.7% (inactive)
15,COc1ccc(-c2n[nH]c(C)c2-c2ccc(Cl)cc2)c(O)c1,12.3% (inactive)
16,COc1ccc(N2CCN(S(=O)(=O)c3ccc(Cl)s3)CC2)cc1,-2% (inactive)
17,CSc1ncc(Cl)c(C(=O)Nc2ccc(S(=O)(=O)N3CCOCC3)cc2)n1,29.9% (inactive)
18,O=C1C=CC(=O)N1Cc1ccccc1,-45% (inactive)
19,CCC(Sc1nc(N)cc(=O)[nH]1)C(=O)NC(C(=O)OC)c1ccccc1 (stereo not drawn),3.4% (inactive)
20,O=C(NNC(=S)NCc1ccccc1)c1ccc(Br)o1,13.5% (inactive)
21,CCNc1cc(Nc2c(C)n(C)n(-c3ccccc3)c2=O)c([N+](=O)[O-])c2nonc12,3.6% (inactive)
22,COc1ccc(C2CC(=O)c3cnn(-c4nc(C)cc(C)n4)c3C2)cc1OC (stereo not drawn),6.6% (inactive)
23,Cc1cc(NC(=O)C2C3C(=O)N(Cc4ccc(Cl)cc4)C(C(=O)NC4CCCCC4)C34C=CC2(C)O4)no1 (stereo not drawn),9.6% (inactive)
24,O=C(CCc1ccccc1Cl)NC1CCCN(c2ccc(C(F)(F)F)cn2)C1 (stereo not drawn),5% (inactive)

row,Structure (SMILES),inhibition
1,O=c1[nH]c2ccccc2nc1-c1c[nH]c2ccccc12,12.2% (inactive)
2,Cc1cccc(C)c1-n1cccc1/C=C1\SC(=S)N(c2cccc(C(=O)O)c2)C1=O,21.8% (inactive)
3,Cc1ccc(OCC(O)Cn2c3ccccc3c3ccccc32)cc1 (stereo not drawn),6.3% (inactive)
4,Cc1cccc(Cc2cnc(N3C(=N)SC(c4ccccc4)C3=O)s2)c1 (stereo not drawn),2.3% (inactive)
5,CCOC(=O)N1CCN(Cc2nc3c(c(=O)n(C)c(=O)n3C)n2CCC(C)C)CC1,-1.3% (inactive)
6,COc1ccc(/C(C)=N\Nc2nc(-c3ccccc3)cc(=O)[nH]2)cc1,12.1% (inactive)
7,Cc1cc(=O)oc2cc(OCC(=O)N3CCN(c4ccccc4)CC3)c(Cl)cc12,6.4% (inactive)
8,O=C1NC(=O)N(Cc2ccccc2F)C1=O,-13.9% (inactive)
9,Cc1ccc(-c2csc(N(CCCN3CCOCC3)C(=O)c3ccco3)n2)cc1,21.7% (inactive)
10,COc1ccc(N2CCN(C(=O)Cn3ncc4c([nH]c5ccccc54)c3=O)CC2)cc1,-7% (inactive)
11,CC(C)NC(=S)NN(c1ccccc1)c1ccccc1,11.8% (inactive)
12,COc1cc(/C=C/C(=O)OCN2C(=O)c3ccccc3C2=O)ccc1OC(F)F,0.4% (inactive)
13,Cc1cc(C)cc(NC2=C(N)C(=O)c3ccccc3C2=O)c1,6.8% (inactive)
14,O=C(O)c1ccccc1NCc1ccsc1,-6.3% (inactive)
15,N#Cc1c(N)nc2c(c1-c1ccccc1)CCCC2,14.6% (inactive)
16,Cc1cccc(N(CC(O)CON=C2c3ccccc3-c3ccccc32)S(C)(=O)=O)c1 (stereo not drawn),30.8% (inactive)
17,Cn1c(-c2sccc2OCc2ccccc2)n[nH]c1=S,6.8% (inactive)
18,O=C(Nc1ccccc1)C(Cl)C(=O)c1ccccc1 (stereo not drawn),6.1% (inactive)
19,O=C(CCC(=O)n1ncc2ccccc21)NCc1ccc(F)cc1,-2.2% (inactive)
20,COc1ccccc1-c1c(-c2ccc(OCC(=O)NN)cc2O)n[nH]c1C(F)(F)F,4.3% (inactive)
21,c1ccc2c(c1)OCC(c1csc3ncnc(N4CCOCC4)c13)O2 (stereo not drawn),18.5% (inactive)
22,CCN1CCN(CCNC(=O)c2ccc3c(c2)N(Cc2ccc(F)cc2)C(=O)/C(=C/c2ccccc2)S3)CC1,70.3% (active)
23,CCOC(=O)/C(=C\c1ccccc1)C(=O)c1cc(C(C)=O)c(Nc2ccccc2)s1,-0.8% (inactive)
24,O=C(CC12CC3CC(CC(C3)C1)C2)NC(=S)NCc1ccccc1,53% (inactive)

row,Structure (SMILES),inhibition
1,COc1ccccc1NC(=O)CCN1CC(C)OC(C)C1 (stereo not drawn),3.2% (inactive)
2,COc1ccc(N2C(=O)S[C@@H]3CS(=O)(=O)C[C@@H]32)cc1,14.8% (inactive)
3,O=C(NC(NC(=S)Nc1ccccc1C(=O)O)C(Cl)(Cl)Cl)c1ccco1 (stereo not drawn),15.9% (inactive)
4,Cc1nc(C(Cl)(Cl)Cl)nc2[nH]ccc(=O)c12,4.1% (inactive)
5,CC(=O)Nc1nc(-c2ccc(Cl)cc2)ns1,9.6% (inactive)
6,Cc1ccccc1CN(C)CC(=O)Nc1ccccc1Oc1ccccc1,52.5% (inactive)
7,COc1ccc(CS(=O)(=O)/C(Cl)=C(/Cl)C(=O)Nc2ccc(OC)nc2)cc1,2% (inactive)
8,CC1(C)OC(=CC=Nc2ccc(Cl)cc2)OC1(C)C,-0.4% (inactive)
9,CN(CC(=O)Nc1ccccc1Oc1ccccc1)Cc1ccccc1F,80.5% (active)
10,COc1ccc(Br)cc1S(=O)(=O)n1ccnc1,3.5% (inactive)
11,NC(=NC(=O)c1ccccc1)N1CCN(C(c2ccccc2)c2ccccc2)CC1,22.5% (inactive)
12,COC(=O)C1=C(C)N(Cc2ccccc2)C(=O)N[C@H]1c1cccc(C(F)(F)F)c1,6.8% (inactive)
13,COc1ccc(C(CCNC(C)c2ccccc2)C(C)C)cc1 (stereo not drawn),15.3% (inactive)
14,CCC1(C)CC(=O)N(c2ccc(F)c(Cl)c2)C(=O)C1,0.3% (inactive)
15,CCN(CC)c1ccc(NC(=O)Cn2c(C(C)NC(=O)c3ccc(C)cc3)nc3ccccc32)cc1 (stereo not drawn),1.1% (inactive)
16,N=C1SCC(=O)N1c1ncc(Cc2cccc(Cl)c2)s1,98.9% (active)
17,CCc1nnc(NS(=O)(=O)c2ccc(NC(=O)/C=C/c3ccc(F)cc3)cc2)s1,1.5% (inactive)
18,CCOCCOC(=O)C1=C(C)NC(=O)NC1c1cc2c(cc1Br)OCO2 (stereo not drawn),5.8% (inactive)
19,CCOC(=O)c1c(NC(=O)c2ccnn2C)sc(C)c1C,1.1% (inactive)
20,O=C(O)CN1C(=O)/C(=C/c2ccc(SCc3ccccc3)o2)SC1=S,4.7% (inactive)
21,O=S1(=O)CC=C(CSC(=S)NC2CCS(=O)(=O)C2)C1 (stereo not drawn),71.8% (active)
22,Cc1ccccc1NC(=O)Nc1cc(S(N)(=O)=O)ccc1C,-2.7% (inactive)
23,O=C1CSC(c2ccc(Cl)cc2Cl)N1c1ccccn1 (stereo not drawn),22.4% (inactive)
24,Cc1ccc(S(=O)(=O)NCCc2nnc3ccc(SCC(=O)Nc4nc5ccccc5s4)nn23)cc1,-1.2% (inactive)

row,Structure (SMILES),inhibition
1,O=c1c(-c2ccc(Cl)cc2)coc2c(CN3CCOCC3)c(O)ccc12,-5.8% (inactive)
2,COc1ccc(Cl)cc1S(=O)(=O)n1ccnc1,4.2% (inactive)
3,COc1ccc(C2c3c(oc4ccc(C)cc4c3=O)C(=O)N2c2cc(C)ccn2)cc1OC (stereo not drawn),86.9% (active)
4,O=C(Nc1ccccc1Cl)c1cc[n+]([O-])cc1,10.9% (inactive)
5,O=[N+]([O-])c1ncn(C23CC4CC(CC(C4)C2)C3)n1,-8.9% (inactive)
6,COc1ccc(NS(=O)(=O)c2ccc3nc(COc4ccc(C#N)cc4)[nH]c3c2)cc1,6% (inactive)
7,Cc1cccc(OCC(=O)N2CCOCC2)c1,15.3% (inactive)
8,Cc1nc2ccc(S(=O)(=O)N3CCCCC3)cc2s1,-5.9% (inactive)
9,CCCCNC(=O)CN1C(=O)C(CC)Oc2ccc(Cl)cc21 (stereo not drawn),2.3% (inactive)
10,COc1ccc(N=Nc2nc(-c3ccccc3)c(-c3ccccc3)[nH]2)cc1,19% (inactive)
11,Cc1ccc(C)c(NC(=O)NNC(=O)CCc2ccccc2)c1,11% (inactive)
12,Cn1nc(-c2ccccn2)nc2c(=O)n(C)c(=O)nc1-2,45.9% (inactive)
13,CC1=NOC(=O)/C1=C\c1ccc(-c2ccc(Cl)cc2Cl)o1,21% (inactive)
14,O=C(O)CSc1ncnc2scc(-c3ccccc3)c12,3.8% (inactive)
15,CCOC(=O)C(=O)c1cn(C2OCC(OC(C)=O)C(OC(C)=O)C2OC(C)=O)c2ccccc12 (stereo not drawn),6.8% (inactive)
16,Cc1ccsc1C(=O)N(c1nc2ccccc2s1)c1c(C)cccc1C,9.7% (inactive)
17,N#Cc1c(Cl)nc(SCc2ccccc2)nc1-c1ccccc1,-1.5% (inactive)
18,Oc1ccc(-c2n[nH]c(C(F)(F)F)c2-c2ccccc2)c(O)c1,20.9% (inactive)
19,CN1C(=O)[C@H]2[C@@H](/C=C/c3ccccc3)N3C(=O)CN(CC4CC4)C(=O)[C@@]3(C)[C@H]2C1=O,7.6% (inactive)
20,COc1ccc(/C=C/c2nc3ccccc3n2C)cc1,-8.1% (inactive)
21,COc1cccc(NC(=O)C(=O)N/N=C/c2ccc3c(c2)OCO3)c1,14.8% (inactive)
